Results taken from PubChem BioAssay (Tox21).
Records with an inconclusive call do not appear. Entries that show only a call come without a potency. A number with no mark means an inactive call. The source made the active and inactive calls. Calls follow the shape of the dose curve; as a rule, active = well fitted cell-killing curve with a large enough effect in the repeat runs; inconclusive = weak or mixed curves, or effect the other way; inactive = flat fitted curve, though single readings scatter.

Legend:
[1] = cAMP Responsive Elements (CRE) small molecule antagonists, cell-based qHTS assay: qHTS cell viability counter screen (AID 2060913); also: nearly all actives have a fitted effect of over 40% in size
Method in brief: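 Cytotoxicity read in the same wells as the CRE-bla HEK293T antagonist assay: after 3 h compound with 0.25 uM NKH477 final and 2 h beta-lactamase substrate, CellTiter-Glo luminescence measured.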

[2] = cAMP Responsive Elements (CRE) small molecule agonists, cell-based qHTS assay: qHTS cell viability counter screen (AID 2060914); also: potency is read from the fitted curve at half-maximal effect;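 also: viability read after 3 h of compound exposure; nearly all actives have a fitted effect of over 50% in size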
Method in brief: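 Cytotoxicity counter screen multiplexed with the CRE-bla reporter assay in HEK 293T cells: 3 h compound exposure at 37 °C, followed by CellTiter-Glo luminescence measured in the same wells.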

SMILES	Potency [1]	Potency [2]	viability change, negative = cytotoxic [1]	activity change, negative = cytotoxicity [2]
CC(=O)Nc1cc(S(=O)(=O)O)cc2cc(S(=O)(=O)O)c(N=Nc3ccccc3)c(O)c12	inactive	inactive	–	–
O=C(O)c1cc(Cl)cc(Cl)c1	inactive	inactive	–	–
O=C(O)c1ccccc1[N+](=O)[O-]	inactive	inactive	–	–
COc1cc(C(=O)OC(COCCC(C)C)CN2CCOCC2)cc(OC)c1OC (stereo not drawn)	inactive	inactive	–	–
[Cl][Dy]([Cl])[Cl]	inactive	inactive	–	–
O=C(O)c1ccccc1C(=O)OCc1ccccc1	inactive	inactive	–	–
CC(C)(C)c1n[nH]c(=S)n(N)c1=O	inactive	inactive	–	–
CCCCCCCCCI	inactive	inactive	–	–
CC(C)[C@H]1CC[C@H](C)C[C@@H]1O	inactive	inactive	–	–
CC(C)(C)OC(=O)c1ccc(O)cc1	inactive	inactive	–	–
CC1(C)S[C@@H]2[C@H](N=CN3CCCCCC3)C(=O)N2[C@H]1C(=O)O	inactive	inactive	–	–
C[C@H]1[C@H]2CC[C@H]3[C@@H]4CC=C5C[C@@H](N(C)C)CC[C@]5(C)[C@H]4CC[C@]23CN1C	inactive	inactive	–	–
c1ccc(C(O[C@H]2CCCN(CCc3ccc4c(c3)OCO4)C2)c2ccccc2)cc1	inactive	inactive	–	–
CCN(CC)CCNC(=O)COc1ccc(Cl)cc1	inactive	inactive	–	–
CCCCCCCCCCCCCCCCO	inactive	inactive	–	–
CC(C)C(=O)c1ccccc1	inactive	inactive	–	–
NCCNCCNCCN	inactive	inactive	–	–
O=C(O)CNC(=O)c1ccccc1	inactive	inactive	–	–
O=C(OCCOCCOCCOC(=O)c1ccccc1)c1ccccc1	inactive	inactive	–	–
CC1(C)O[C@@H]2C[C@H]3[C@@H]4CCC5=CC(=O)CC[C@]5(C)[C@@]4(F)[C@@H](O)C[C@]3(C)[C@]2(C(=O)CCl)O1	inactive	inactive	–	–
CC1OC1C1CCC2(C)OC2C1 (stereo not drawn)	inactive	inactive	–	–
C=C1CC[C@H]2O[C@]2(C)CC[C@@H]2[C@@H]1CC2(C)C	inactive	inactive	–	–
C=CCn1cc[n+](C)c1	inactive	inactive	–	–
C=CCCCCCCCCCCC	–	–	-1.65% [at 8.39 µM]	-4.53% [at 8.39 µM]
CCCCCCCCCOCC1CO1 (stereo not drawn)	inactive	inactive	–	–

SMILES	Potency [1]	Potency [2]	viability change, negative = cytotoxic [1]	activity change, negative = cytotoxicity [2]
O=CN1CCOCC1	inactive	inactive	–	–
Cc1cc(C)nc(NS(=O)(=O)c2ccc(N)cc2)n1	inactive	inactive	–	–
CC(=O)c1ccc2c(c1)CCCC2	inactive	inactive	–	–
Cc1nc(-c2ccc(OCC(C)C)c(C#N)c2)sc1C(=O)O	inactive	inactive	–	–
NCCc1ccc(O)c(O)c1	inactive	inactive	–	–
Cc1c2oc3c(C)ccc(C(=O)N[C@@H]4C(=O)N[C@H](C(C)C)C(=O)N5CCC[C@H]5C(=O)N(C)CC(=O)N(C)[C@@H](C(C)C)C(=O)O[C@@H]4C)c3nc-2c(C(=O)N[C@@H]2C(=O)N[C@H](C(C)C)C(=O)N3CCC[C@H]3C(=O)N(C)CC(=O)N(C)[C@@H](C(C)C)C(=O)O[C@@H]2C)c(N)c1=O	inactive	inactive	–	–
Cc1ccc(N)nc1	inactive	inactive	–	–
CCOC(=O)C(C#N)=C(c1ccccc1)c1ccccc1	inactive	inactive	–	–
C1CCN(CN2CCCCC2)CC1	inactive	inactive	–	–
C[n+]1ccccc1/C=N/O	inactive	inactive	–	–
CCCCN(CCCC)CCCC	inactive	inactive	–	–
O=C(Nc1cccc(C2=NCCN2)c1)Nc1cccc(C2=NCCN2)c1	–	–	0.0426% [at 18.9 µM]	10.9% [at 18.9 µM]
O=C(O)CCCCCCCCCCC(=O)O	inactive	inactive	–	–
CN(C)C(=O)C(CCN1CCC(O)(c2ccc(Cl)cc2)CC1)(c1ccccc1)c1ccccc1	inactive	inactive	–	–
CCN(CC)CCOC(=O)C(Cc1cccc2ccccc12)CC1CCCO1 (stereo not drawn)	inactive	inactive	–	–
CN(C)c1ccc(C2(c3ccc(N(C)C)cc3)OC(=O)c3cc(N(C)C)ccc32)cc1	inactive	inactive	–	–
CCC(=O)OCCC(C)CCC=C(C)C (stereo not drawn)	inactive	inactive	–	–
c1ccc(CNc2ncnc3nc[nH]c23)cc1	inactive	inactive	–	–
CCOc1ccc2[nH]cc(C(=O)NCc3ccccc3)c(=O)c2n1	inactive	inactive	–	–
O=C(OC1C[C@H]2CC[C@@H](C1)[N+]21CCCC1)C(O)(c1ccccc1)c1ccccc1 (stereo partly drawn)	inactive	inactive	–	–
Cc1ccc([N+](=O)[O-])cc1S(=O)(=O)O	inactive	inactive	–	–
COC(=O)Nc1nc2ccc(Sc3ccccc3)cc2[nH]1	inactive	inactive	–	–
CCCCC(O)/C=C(C)/C=C/C=C/C(=O)N1CCCC1=O (stereo not drawn)	inactive	inactive	–	–
Nc1cc([N+](=O)[O-])ccc1Cl	inactive	inactive	–	–
CCCCCCCCCCCC	inactive	inactive	–	–

SMILES	Potency [1]	Potency [2]	viability change, negative = cytotoxic [1]	activity change, negative = cytotoxicity [2]
CN(C)C(=O)Nc1ccc(Oc2ccc(Cl)cc2)cc1	inactive	inactive	–	–
O=C(O)CCCCC(=O)O	inactive	inactive	–	–
OCCOCCN1CCN(C(c2ccccc2)c2ccc(Cl)cc2)CC1 (stereo not drawn)	inactive	inactive	–	–
CN(Cc1cc(Br)cc(Br)c1N)C1CCCCC1	inactive	inactive	–	–
COC(=O)c1sccc1S(N)(=O)=O	inactive	inactive	–	–
CCc1cnc(C(=O)O)c(C(=O)O)c1	inactive	inactive	–	–
C=CCOC(=O)c1ccccc1C(=O)OCC=C	inactive	inactive	–	–
O=C(CCCN1CCC(O)(c2ccc(Cl)cc2)CC1)c1ccc(F)cc1	inactive	inactive	–	–
CCN(CCC#N)c1ccccc1	inactive	inactive	–	–
CN(C)CCCN	inactive	inactive	–	–
CC(=O)N[C@@H](CO)C(=O)N[C@@H](CC(=O)O)C(=O)N[C@@H](CCCCN)C(=O)N1CCC[C@H]1C(=O)O	inactive	inactive	–	–
CN(C)C(=O)NC1(c2ccccc2)CCN(CC[C@@]2(c3ccc(F)c(F)c3)CN(C(=O)c3ccccc3)CCO2)CC1	inactive	inactive	–	–
Cc1ccc(C(=O)Nc2ccc(S(=O)(=O)O)c3cc(S(=O)(=O)O)cc(S(=O)(=O)O)c23)cc1NC(=O)c1cccc(NC(=O)Nc2cccc(C(=O)Nc3cc(C(=O)Nc4ccc(S(=O)(=O)O)c5cc(S(=O)(=O)O)cc(S(=O)(=O)O)c45)ccc3C)c2)c1	inactive	inactive	–	–
COCCOC	inactive	inactive	–	–
NC(CCC(=O)O)C(=O)O (stereo not drawn)	inactive	inactive	–	–
CC[N+](C)(CC)CCOC(=O)C1c2ccccc2Oc2ccccc21	inactive	inactive	–	–
O=[N+]([O-])c1cc(N(CCO)CCO)ccc1NCCO	inactive	inactive	–	–
CC(=O)N[C@@H](CCC(=O)O)C(=O)O	inactive	inactive	–	–
CCN(CC)C(C)=O	inactive	inactive	–	–
CCCCCCCCCCOCC(O)CN (stereo not drawn)	inactive	inactive	–	–
COc1ccccc1N=Nc1c(S(=O)(=O)O)cc2cc(S(=O)(=O)O)cc(NC(C)=O)c2c1O	inactive	inactive	–	–
O=C1CCCC1	inactive	inactive	–	–
CC[C@@]1(O)C(=O)OCc2c1cc1n(c2=O)Cc2c-1nc1ccccc1c2/C=N/OC(C)(C)C	inactive	inactive	–	–
CC(C)C1OCCN1CCOC(=O)NCCCCCCNC(=O)OCCN1CCOC1C(C)C (stereo not drawn)	inactive	inactive	–	–
CCCCCCCCCCCCCCCCCCOCC(O)CO (stereo not drawn)	inactive	inactive	–	–

SMILES	Potency [1]	Potency [2]	viability change, negative = cytotoxic [1]	activity change, negative = cytotoxicity [2]
CC1(C)O[C@@H]2[C@@H](CO[C@@]3(COS(N)(=O)=O)OC(C)(C)O[C@@H]23)O1	inactive	inactive	–	–
C1CCC2OC2C1 (stereo not drawn)	inactive	inactive	–	–
OC1CCCc2ccccc21 (stereo not drawn)	inactive	inactive	–	–
C[C@@H]1[C@H](O)[C@@H](C)/C=C/C=C\C=C\C=C\C=C\C=C\C=C\[C@H](O[C@@H]2O[C@H](C)[C@@H](O)[C@H](N)[C@@H]2O)C[C@@H]2O[C@](O)(C[C@@H](O)C[C@@H](O)[C@H](O)CC[C@@H](O)C[C@@H](O)CC(=O)O[C@H]1C)C[C@H](O)[C@H]2C(=O)O (stereo in doubt)	inactive	inactive	–	–
C#CCN(C)CCCOc1ccc(Cl)cc1Cl	inactive	inactive	–	–
O=C(O)CCn1c2c(c3ccccc31)C[C@H](NS(=O)(=O)c1ccc(F)cc1)CC2	inactive	inactive	–	–
CN(Cc1ccc(C(C)(C)C)cc1)Cc1cccc2ccccc12	inactive	inactive	–	–
CCCC(CC)c1ccccc1 (stereo not drawn)	inactive	inactive	–	–
O=C1c2c(O)ccc(O)c2C(=O)c2c(NCCNCCO)ccc(NCCNCCO)c21	inactive	inactive	–	–
C=C(C)CNCC	inactive	inactive	–	–
CCCCCC(=O)OCC	inactive	inactive	–	–
CCN[C@@H]1C[C@H](N)[C@@H](OC2OC(CN)=CCC2N)[C@H](O)[C@H]1O[C@H]1OC[C@](C)(O)[C@H](NC)[C@H]1O (stereo partly drawn)	–	–	1.22% [at 0.349 µM]	3.46% [at 0.349 µM]
CCCCCCCC/C=C\CCCCCCCCN	inactive	inactive	–	–
Nc1ccc(F)c([N+](=O)[O-])c1	inactive	inactive	–	–
O=C(O)c1ccc(OCCCOc2ccc(C(=O)O)cc2)cc1	inactive	inactive	–	–
NNS(=O)(=O)c1ccc(Oc2ccc(S(=O)(=O)NN)cc2)cc1	inactive	inactive	–	–
Cc1ccccc1C=O	inactive	inactive	–	–
CC(C)(C)CC(=O)OCC(=O)[C@@]1(O)CC[C@H]2[C@@H]3CCC4=CC(=O)C=C[C@]4(C)[C@H]3[C@@H](O)C[C@@]21C	inactive	inactive	–	–
CC[C@H](C)C(=O)O[C@H]1C[C@H](O)C=C2C=C[C@H](C)[C@H](CC[C@@H](O)C[C@@H](O)CC(=O)O)[C@H]21	inactive	5.45 µM (active)	–	–
CCCCCCCCC1CO1 (stereo not drawn)	inactive	inactive	–	–
NC(=O)c1ncn([C@@H]2O[C@H](CO)[C@@H](O)[C@H]2O)c1N	inactive	inactive	–	–
COc1c(Cl)c(Cl)c(Cl)c(Cl)c1Cl	inactive	inactive	–	–
C=C(C)C(=O)OCCNC(C)(C)C	inactive	inactive	–	–
CCOC(=O)NCCC[Si](OCC)(OCC)OCC	inactive	inactive	–	–
